Compounds with a hit are over-represented: about 28% of the library has one in this group of screens.
CYP2C9 act = human CYP2C9 activators, primary screen, biochemical, luminescence; Cytochrome P450 2C9 (Homo sapiens), P11712; recombinant CYP2C9, luciferin-H conversion; hits give high values; factor 1 = untreated enzyme, 0 = blocked; activation factor at 5 µM; 96,000 tested, 1.4% active; AID 1024, 2008;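 active = activation factor of 2 or more for CYP2C9 at a 5 µM dose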
CYP2C9 inh = blockers of cytochrome P450 2C9 activity – biochemical, luminescence, ADME assay, primary screen; P11712; CYP2C9 Supersomes, luciferin-H conversion; inhibition, % at 5 µM; 96,000 tested, 20% active; AID 777, 2007;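 active = blocking of liver enzyme CYP2C9 beyond about 50% at 5 µM, limit read from the data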
CYP2C19 inh = blockers of cytochrome P450 2C19 activity – biochemical, luminescence, ADME assay, primary screen. P33261. CYP2C19 Supersomes, luciferin-H EGE luminescence, 30 min. inhibition, % at 5 µM. 96,000 tested, 21% active. AID 778, 2007;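 active = CYP2C19 inhibition above a set limit at 5 µM in the primary screen, cut at about 50% in these data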
Target sequence (P33261 whole entry, looked up): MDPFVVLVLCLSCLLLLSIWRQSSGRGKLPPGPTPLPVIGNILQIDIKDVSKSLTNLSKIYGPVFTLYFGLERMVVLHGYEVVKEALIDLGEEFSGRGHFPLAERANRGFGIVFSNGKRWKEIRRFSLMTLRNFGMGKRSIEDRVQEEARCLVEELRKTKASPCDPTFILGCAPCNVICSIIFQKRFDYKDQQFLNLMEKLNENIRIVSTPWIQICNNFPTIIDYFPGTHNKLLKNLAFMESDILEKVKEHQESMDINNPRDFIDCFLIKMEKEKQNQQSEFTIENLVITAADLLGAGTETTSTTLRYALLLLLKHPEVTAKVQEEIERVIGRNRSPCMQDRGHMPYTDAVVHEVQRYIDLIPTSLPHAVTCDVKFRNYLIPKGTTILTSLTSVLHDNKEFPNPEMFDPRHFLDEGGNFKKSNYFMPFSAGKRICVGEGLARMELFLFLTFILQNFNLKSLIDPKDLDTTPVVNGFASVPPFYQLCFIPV
CYP2C19 act = human CYP2C19 activators, primary screen, biochemical, luminescence; Cytochrome P450 2C19 (Homo sapiens), P33261; recombinant CYP2C19, luciferin-H EGE luminescence; hits give high values; 0 = fully inhibited enzyme, 1 = untreated enzyme; activation factor at 5 µM; 96,000 tested, under 10 active; AID 1025, 2008;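 active = activation factor of at least 2 at 5 µM in the primary screen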
Mac1 fbg inh = inhibitors of CD11b/CD18 adhesion to fibrinogen, primary screen, K562 cells, luminescence. inhibition, % at 10 µM. AID 1497, 2009. 93,000 tested, 0.54% active. ATPlite luminescence; Mn2+ added to activate the integrin. Integrin beta-2 (Homo sapiens) + Integrin alpha-M (Homo sapiens), P05107+P11215;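 active = primary inhibition of 50% or more at 10 µM, then 40% or more on retest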
Mac1 fbg enh = enhancers of CD11b/CD18 adhesion to fibrinogen, primary screen, K562 cells, luminescence. Integrin beta-2 (Homo sapiens) + Integrin alpha-M (Homo sapiens), P05107+P11215. ATPlite luminescence. activation, % at 10 µM. 93,000 tested, 0.07% active. AID 1499, 2009;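 active = 10 µM primary screen giving 50% or more activity, confirmed by 40% or more on retest at that dose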
A number is an active result; . = inactive; / = no result given.

SMILES	CYP2C9 act	CYP2C9 inh	CYP2C19 inh	CYP2C19 act	Mac1 fbg inh	Mac1 fbg enh
CN1CCN(C(=O)CN(CCc2ccccc2)S(C)(=O)=O)CC1	.	.	.	.	.	.
Cc1ccc(C(=O)Nc2ccc(S(=O)(=O)N3CCc4ccccc43)cc2)o1	.	74.1	.	.	.	.
Cc1ccc2nsnc2c1S(=O)(=O)NCCc1c(C)[nH]c2ccc(F)cc12	.	.	78	.	.	.
COc1cccc(OCCNC(=O)c2cccc(OC)c2)c1	.	.	97.2	.	.	.
C=CCNC(=O)c1onc(CCl)c1C(=O)OC	.	.	.	.	.	.
COc1ccc2c(c1)c(=O)oc1cc(OCC(=O)N3CCC(C)CC3)ccc12	.	.	99	.	.	.
COc1ccc(-c2noc(CCC(=O)Nc3nc4ccccc4s3)n2)cc1	.	68	.	.	.	.
CCOC(=O)c1c(CC(C)C)csc1NC(=O)CCl	.	62	.	.	.	.
COc1cccc(C(=O)N2CCN(Cc3cccc(F)c3)CC2)c1	.	.	98	.	.	.
O=C(NCC(c1cccs1)N1CCOCC1)c1ccccc1NS(=O)(=O)c1ccc(Cl)cc1 (centres undefined)	/	/	/	/	79	.
CC(=O)Nc1c2c(nn1-c1ccc(C)cc1C)CSC2	.	.	.	.	.	.
CCCCCCn1c(SCC(C)C)nc2c1c(=O)[nH]c(=O)n2C	.	57.0	.	.	.	.
O=C(c1ccc2ccccc2c1)N1CCN(c2ccccc2)CC1	.	.	62	.	.	.
Cn1c(SCC(=O)N2c3ccccc3Sc3ccccc32)nnc1-c1ccco1	.	69.8	67.7	.	.	.
O=C(c1ccc(CS(=O)(=O)c2ccc(Br)cc2)o1)N1CCN(C2CCCCC2)CC1	.	78	.	.	.	.
COC(=O)C(C(=O)NCC1CCCO1)C1CCCC1 (centres undefined)	.	.	.	.	.	.
Cc1ccc(S(=O)(=O)N2CCN(C(=O)COC(=O)c3cc(C)oc3C)CC2)cc1	.	.	.	.	.	.
O=C(Nc1ccc2nc3ccccc3nc2c1)c1ccccc1	/	/	/	/	.	.
CC(C)CNC(=O)c1cccc(NC(=O)C2CCCO2)c1 (centres undefined)	.	.	.	.	.	.
Clc1ccccc1-c1nnc2sc(-c3ccc4c(c3)OCO4)nn12	.	.	.	.	.	.
CCOC(=O)c1cnc2c(C#N)c(C)nn2c1C	.	.	.	.	.	.
Cc1ccc(S(=O)(=O)N2c3cc(C)ccc3OCC2C(C)(C)C)cc1 (centres undefined)	.	50	.	.	.	.
CCCc1nc(N2CCCC2)c(C#N)c2c1CCCC2	.	73	.	.	.	.
Cc1ccc2c(Cl)c(C(=O)NCc3cccnc3)sc2c1	.	.	.	.	.	.
Cc1ccc(C(=O)C(C)OC(=O)c2n[nH]c(=O)c3ccccc23)cc1 (centres undefined)	.	84	68	.	.	.
SMILES	CYP2C9 act	CYP2C9 inh	CYP2C19 inh	CYP2C19 act	Mac1 fbg inh	Mac1 fbg enh
C=CCn1c(Cc2cccs2)nnc1SCC(=O)c1cccc(Br)c1	.	.	62.0	.	.	.
COc1nc(Nc2ccc3c(c2)OCO3)nc(OC)n1	.	67.9	.	.	.	.
COc1ccc(CC(=O)Nc2ccc(-c3nnc(-c4ccccc4)o3)cc2)cc1OC	.	.	.	.	.	.
Nc1nc(SCC(=O)NCc2ccccc2)n[nH]1	.	.	.	.	.	.
O=C(Nc1nc(-c2ccc(S(=O)(=O)N3CCCCCC3)cc2)cs1)c1cccs1	.	53	.	.	.	.
c1ccc(CC2CCN(Cc3nc(-c4ccccc4)no3)CC2)cc1	.	.	.	.	.	.
CCn1c(SCC(=O)Nc2nccs2)nnc1-c1ccccc1	.	51.7	92.1	.	.	.
CCN(CC)c1nc2n(c(=S)n1)CCS2	.	.	.	.	.	.
CCC(C)NS(=O)(=O)c1ccc(NS(=O)(=O)c2ccc(F)cc2)cc1 (centres undefined)	.	98	74	.	.	.
CCOc1ccc(C2CC(c3ccc(OC)cc3)n3ncnc3N2)cc1 (centres undefined)	.	.	.	.	.	.
CCOC(=O)c1c(-c2ccccc2)nc2ccccn12	.	.	.	.	/	/
Cc1ccc(Cn2ccc(NC(=O)c3cc(-c4cccs4)on3)n2)cc1	.	.	.	.	.	.
COc1ccc(OCc2nnc(SCC(=O)NCc3ccco3)o2)cc1	.	72	.	.	.	.
Cc1cc(C)n(-c2nc(SCC(=O)NCC3CCCO3)c3c4c(sc3n2)CCCC4)n1 (centres undefined)	.	85.0	63.4	.	.	.
C=C(C)CSc1nc2nc(C)c(Br)cc2[nH]1	.	.	55.3	.	.	.
Cc1ccc(Sc2ncnc(N)c2[N+](=O)[O-])cc1	/	/	/	/	.	.
NC(=O)c1ccsc1NC(=O)CSc1nc2ccccc2c(=O)n1CCCO	.	58	.	.	.	.
O=C(Cc1nc(-c2ccc(Br)s2)cs1)NCCN1CCOCC1	.	.	77	.	.	.
CC(=O)C1C(c2ccccc2OC(F)F)NC(=O)NC1(O)C(F)(F)F (centres undefined)	.	.	.	.	.	.
S=C(NCc1ccccn1)Nc1ccc(Cl)c(Cl)c1	.	.	50.6	.	.	.
CN(C)c1ccc(C(=S)N2CCCCCC2)cc1	.	.	53.3	.	.	.
COc1cccc(CNC(=O)C2CCCN(S(=O)(=O)c3c(C)[nH]c(=O)[nH]c3=O)C2)c1 (centres undefined)	.	.	.	.	.	.
CC(C)Nc1nc(Oc2cccc(Cl)c2Cl)cc(C(F)(F)F)n1	.	.	71	.	/	/
COc1ccc(S(=O)(=O)NCc2ccc3c(c2)OCO3)cc1C	.	.	100	.	.	.
O=C(COC(=O)c1ccccc1NC(=O)c1ccco1)NC1CCCCC1	.	.	.	.	.	.
CC(C)(c1ccccc1)c1ccc(OCCn2cnc3ccccc3c2=O)cc1	.	.	.	.	.	.
COC(=O)c1c(C)[nH]c(C(=O)CN2CCOCC2)c1C	.	.	62	.	.	.

Bioassay records from PubChem BioAssay.
